Compounds without any hit were thinned out: in the full panel of roughly 83,000, 20% have a hit.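 Plates (96-well) were seeded with cells, treated with compound at one concentration, and incubated for 48 hours before percent growth was determined.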 Activity calls are given as the source filed them.
These molecules were tested on CAKI-1 renal (assay: NCI-60 one-dose screen, 48 h (100 = growth as untreated, 0 = no growth, -100 = all killed)). Conditions: 10 µM unless noted.
Protocol: Growth inhibition of the CAKI-1 human tumor cell line is measured as a screen for anti-cancer activity. Cells are grown in 96 well plates and exposed to the test compound for 48 hours. Compounds are tested at a single concentration, which is 10^-5 M for most compounds. The reported endpoint is percent growth (GI% or GIPRCNT), where numbers from 0 - 100% represent growth inhibition, and numbers from -100% - 0 represent cell death. For example, a value of 40 represents 60% growth inhibition. A value of 0 means no net growth occurred over the course of the experiment. A value of -40 indicates 40% of cells at the beginning of the experiment died by the end of the experiment. A value of -100 means all cells are dead at the end of the experiment.
NCI-60 Human Tumor Cell Lines Screen was performed using the standard one-dose NCI protocol, which is described in more detail at https://dtp.cancer.gov/discovery_development/nci-60/default.htm.
Compounds with GIPRCNT values below 10 were considered active. Activity score was based on GIPRCNT using the following formula: […]
Score is 0 for GIPRCNT values of 100 or above, 50 for GIPRCNT values of 0, and 100 for GIPRCNT values of -100.
With COc1ccc2[nH]c(=O)c(CSc3nccc(-c4ccc(OC)c(OC)c4)n3)cc2c1 the growth was -10.2% (active).
In the case of C=C1CCC2C3(C)COC(c4cccc(F)c4)OC3CCC2(C)C1C/C=C1/C(=O)OCC1O (stereo not given), the growth is reported as 11% (inactive).
With CC12CC[C@@H]3[C@]4(C)COC(c5c(F)cccc5F)O[C@@H]4CC[C@@]3(C)[C@@H]1CC(C1=CCOC1=O)O2 (stereo not given in full) the growth was 87.2% (inactive).
With CCCSc1nc(NCCc2c[nH]c3ccccc23)c(C#N)c(-c2ccc(OC)cc2)n1 the growth was 51% (inactive).
In the case of Cc1cc(N=C2NC(=O)CS2)n[nH]1, the growth is reported as 95.9% (inactive).
O=c1[nH]n(C(=S)N/N=C/c2ccccc2Cl)c(=O)c2ccccc12 was tested, and the growth was 27.5% (inactive).
For CC1(C)CC[C@]2(C(=O)O)CC[C@]3(C)C(=CCC4[C@@]5(C)C[C@@H](O)[C@@H]6OC(c7ccc(F)cc7)OC[C@@]6(C)C5CC[C@]43C)C2C1 (stereo not given in full), the growth was 33.6% (inactive).
O=C(O)c1cccc(-c2ccc(/C=N/NC(=O)c3[nH]c4ccc(Br)cc4c3-c3ccccc3)o2)c1 was tested, and the growth was 96.4% (inactive).
For N#Cc1c(NCc2ccccc2)n[nH]c1Nc1ccccc1, the growth was 33.4% (inactive).
For CCN(CC)c1ccnc(CNCCSC(c2ccccc2)(c2ccccc2)c2ccc(C)cc2)c1, the growth was -92.3% (active).
For O=C(c1ccc(OCCN2CCOCC2)cc1)C1[C@H](c2ccc(Cl)cc2)[C@@H](c2ccccc2)NC12C(=O)Nc1ccc(Cl)cc12 (stereo not given in full), the growth was 14.8% (inactive).
In the case of Cc1ccc(-c2nc(C#N)c(S(=O)(=O)N3CCN(S(=O)(=O)c4ccc(Cl)cc4)CC3)o2)cc1, the growth is reported as 94.1% (inactive).
N#Cc1c(-c2cccc(Cl)c2Cl)cc(-c2c[nH]c3ccccc23)[nH]c1=O was tested, and the growth was 53% (inactive).
COc1cc(/C=C/C(=O)c2ccccc2)ccc1Oc1nc(Nc2ccc(F)cc2)nc(N(C)C)n1 was tested, and the growth was 37.5% (inactive).
CCOC(=O)C(N=Nc1ccc(S(=O)(=O)N=C(N)N)cc1)C(C)=O (stereo not given) was tested, and the growth was 96.3% (inactive).
In the case of C=C1CC[C@@H]2[C@]3(C)COC(c4cn[nH]c4-c4ccc(C)cc4)O[C@@H]3CC[C@@]2(C)[C@@H]1C/C=C1/C(=O)OCC1O (stereo not given in full), the growth is reported as 50.3% (inactive).
In the case of C#CCOc1cc(N(CC)CC)ccc1C(C(=O)NC(C)(C)C)N(C(=O)C1CCc2cc(F)ccc2O1)c1cc(C)cc(C)c1 (stereo not given), the growth is reported as 27.9% (inactive).
In the case of COc1cc(C2CC(c3cc(OC)c(OC)c(OC)c3)=NN2C(C)=O)ccc1OCc1ccccc1 (stereo not given), the growth is reported as 29% (inactive).
With C=C1CC[C@@H]2[C@]3(C)COC(c4cn[nH]c4-c4ccc(Br)cc4)O[C@@H]3CC[C@@]2(C)[C@@H]1C/C=C1/C(=O)OCC1O (stereo not given in full) the growth was -40.9% (active).
In the case of COc1ccc(C(=O)Nc2n[nH]c(Nc3ccccc3)c2C#N)cc1, the growth is reported as 103% (inactive).
In the case of Cn1cc(-c2cc3nc(-c4cn(C)c5ncccc45)cc(N)n3n2)c2cc(Cl)ccc21, the growth is reported as -46.9% (active).
With CN(C)c1ccnc(CNCCSC2(c3ccc(C(F)(F)F)cc3)c3ccccc3CCc3ccccc32)c1 the growth was -0.905% (active).
In the case of COc1ccccc1C(=O)NN1C(=O)/C(=C/C2=Cc3ccccc3OC2)SC1=S, the growth is reported as 45.5% (inactive).
In the case of NS(=O)(=O)c1ccc(N=Nc2c(O)n(CC(=O)Nc3ccccc3Cl)c3ccccc23)cc1, the growth is reported as 16.6% (inactive).
In the case of O=C(O)c1ccc(-c2ccc(/C=N/NC(=O)c3[nH]c4ccc(Br)cc4c3-c3ccccc3)o2)cc1, the growth is reported as 38.5% (inactive).
In the case of CC(C)CSc1nc(NCCc2c[nH]c3ccccc23)c(C#N)c(-c2ccc(Cl)cc2)n1, the growth is reported as 50.1% (inactive).
For CN(C)c1nc(NCCNS(=O)(=O)c2ccc(C3=Nc4c(N)nc(N)nc4NC(c4ccc(Cl)cc4)C3)cc2)nc(Nc2ccc(F)cc2)n1 (stereo not given), the growth was 72.4% (inactive).
O=C1N/C(=N\c2nccs2)S/C1=C\C=C/c1ccccc1 was tested, and the growth was 35.1% (inactive).
In the case of COc1cc2oc(-c3cccc(C(=O)Nc4ccc(Cl)cc4)c3)cc(=O)c2c(OCCNC(=O)[C@H](CCC(=O)OC(C)(C)C)NC(=O)OC(C)(C)C)c1OC, the growth is reported as 69.4% (inactive).
With CC(C)Sc1nc(NCCc2c[nH]c3ccccc23)c(C#N)c(-c2ccccc2)n1 the growth was 34.3% (inactive).
For N/N=C(\N)c1c(N)nc(=S)[nH]c1-c1ccc(Cl)cc1Cl, the growth was 96.9% (inactive).
Nc1cc2ccccc2c(=O)n1NC(=O)c1ccc(I)cc1 was tested, and the growth was 83.6% (inactive).
COc1ccc(-c2nc(SC(C)C)nc(NCCc3c[nH]c4ccccc34)c2C#N)cc1 was tested, and the growth was 43% (inactive).
For COc1ccc(/C=C2\C(=N)N=C(SCc3nc4ccccc4[nH]3)NC2=O)cc1, the growth was 92.8% (inactive).
CC(C)CSc1nc(NCCc2c[nH]c3ccccc23)c(C#N)c(-c2ccc(F)cc2)n1 was tested, and the growth was 49.2% (inactive).
With O=c1onc(-c2cc3ccccc3nc2Cl)n1-c1cccc2ccccc12 the growth was 29.1% (inactive).
For Brc1ccc(N/N=C/c2c[nH]c3ccc(Br)cc23)nc1, the growth was -24.4% (active).
With CCOC(=O)/C=C/c1cccc2c1C(=O)NC(C)(c1cc3cc(Cl)ccc3oc1=O)N2 (stereo not given) the growth was 10.5% (inactive).
CCOC(=O)C1=C(N)N(c2ccccc2)C2=C(C(=O)CC(C)(C)C2)C1c1ccc([N+](=O)[O-])cc1 (stereo not given) was tested, and the growth was 68.4% (inactive).
For COc1cc2c(c(OC)c1OC)C(=O)CC(c1cccc(NC(=O)c3cc(NC(=O)[C@H](CO)NC(=O)OC(C)(C)C)ccc3Cl)c1)O2 (stereo not given in full), the growth was 31.2% (inactive).
